From PubChem BioAssay (NCI)
Compounds without any hit were thinned out: in the full panel of roughly 79,000, 15% have a hit. The source made the active and inactive calls. Cut-off read from the data, not from the text of the source: active = growth inhibition above about 70%; inactive = the rest.

Experiments:
[1] = NCI Yeast Anticancer Drug Screen. Data for the rad50 strain (AID 155);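 note: 0% = growth of vehicle-only cultures of the same strain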; details: S. cerevisiae rad50 strain growth inhibition, active compounds read high
Method in brief: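 Yeast carrying a defined DNA repair defect were exposed to test compounds, and growth was compared with vehicle-treated controls to give percent inhibition.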

[2] = NCI Yeast Anticancer Drug Screen. Data for the mec2-1 strain (AID 157); details: S. cerevisiae mec2-1 strain, active compounds read high
Method in brief: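 Readout is yeast growth inhibition, normalised to vehicle-treated controls, in the mec2-1 strain exposed to compound.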

[3] = NCI Yeast Anticancer Drug Screen. Data for the sgs1 mgt1 strain (AID 161);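 note: 0% = growth of cultures given vehicle only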; details: S. cerevisiae sgs1 mgt1 strain, active compounds read high
Method in brief: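 This yeast growth screen uses a strain with defined DNA-repair lesions; compound-treated growth is compared with vehicle-treated growth.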

[4] = NCI Yeast Anticancer Drug Screen. Data for the cln2 rad14 strain (AID 165);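 note: 0% = growth equal to vehicle treated cultures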; details: S. cerevisiae cln2 rad14 strain, active compounds read high
Method in brief: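 Relative to vehicle controls, growth inhibition of compound-treated cln2 rad14 yeast was recorded.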

[5] = NCI Yeast Anticancer Drug Screen. Data for the bub3 strain (AID 167); details: S. cerevisiae bub3 mutant strain, active compounds read high
Method in brief: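 Compounds were applied to a genetically altered yeast strain carrying a cell-cycle control defect. Growth inhibition was scored against vehicle-treated controls.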

[6] = NCI Yeast Anticancer Drug Screen. Data for the mlh1 rad18 strain (AID 175); details: S. cerevisiae mlh1 rad18 strain growth inhibition, active compounds read high
Method in brief: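 Test agents were incubated with a yeast strain of defined genotype (DNA damage repair defect). Inhibition of growth was derived by comparison with vehicle-exposed cultures.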

[7] = at 5.0 µM (retest, dose inferred, filed as 0.5)
[8] = at 50.0 µM (retest, dose inferred, filed as 5.0)

Measured: growth inhibition

CN1C/C(=C\c2ccccc2)C(=O)C(c2ccccc2)C1 (configuration not stated)
active: [1]; [8] 94% | [2]; [8] 95% | [3]; [8] 96% | [4]; [8] 94% | [5]; [8] 95% | [5]; at 50.0 µM 77.2% | [6]; [8] 95%
inactive: [1]; [7] -1% | [1]; at 50.0 µM 1.9% | [2]; [7] 0% | [2]; at 50.0 µM 19.9% | [3]; [7] 0% | [3]; at 50.0 µM 28.8% | [4]; [7] 1% | [4]; at 50.0 µM -20.6% | [5]; [7] -7% | [6]; [7] -1% | [6]; at 50.0 µM 31.4%

COc1ccc(-c2nc3c(C(=O)NCCN(C)C)cccc3c3ccccc23)cc1
inactive: [1]; [7] 14% | [1]; [8] 42% | [2]; [7] 17% | [2]; [8] 9% | [2]; at 50.0 µM 56% | [3]; [7] -12% | [3]; [8] 55% | [3]; at 50.0 µM 13.9% | [4]; [7] 3% | [4]; [8] 37% | [4]; at 50.0 µM 0.85% | [5]; [7] 8% | [5]; [8] 54% | [5]; at 50.0 µM -15.3% | [6]; [7] 10% | [6]; [8] 37%
active: [1]; at 50.0 µM 70.5% | [6]; at 50.0 µM 89.5%

O=C1C(=O)c2ccccc2C(O)=C1C(c1ccccc1)c1ccccc1
inactive: [1]; [7] 42% | [1]; at 50.0 µM 53.5% | [2]; [7] 39% | [2]; at 50.0 µM 66% | [3]; [7] 57% | [4]; [7] 27% | [4]; at 50.0 µM 58.2% | [5]; [7] 18% | [5]; at 50.0 µM 60.6% | [6]; [7] 54% | [6]; at 50.0 µM 62%
active: [1]; [8] 82% | [2]; [8] 85% | [3]; [8] 91% | [3]; at 50.0 µM 82.5% | [4]; [8] 83% | [5]; [8] 83% | [6]; [8] 90%

CC[C@H](CC[C@@H](C)C1CC[C@H]2[C@@H]3CCC4=CC(=O)CC[C@]4(C)[C@H]3CC[C@]12C)C(C)C (some centres not stated)
active: [3]; at 50.0 µM 76% | [6]; [8] 83%
inactive: [1]; [7] -4% | [1]; [8] 18% | [1]; at 50.0 µM 50.9% | [2]; [7] -8% | [2]; [8] 65% | [2]; at 50.0 µM 35.7% | [3]; [7] -8% | [3]; [8] 68% | [4]; [7] -6% | [4]; [8] 28% | [4]; at 50.0 µM 63.3% | [5]; [7] -10% | [5]; [8] 29% | [5]; at 50.0 µM 30.6% | [6]; [7] 20% | [6]; at 50.0 µM 36%

CN(C)CCN(C)N=Nc1c(-c2ccc(Cl)cc2)n[nH]c1C(F)(F)F
active: [1]; [7] 98% | [1]; [8] 99% | [1]; at 50.0 µM 98.8% | [2]; [7] 99% | [2]; [8] 99% | [2]; at 50.0 µM 99.7% | [3]; [7] 99% | [3]; [8] 99% | [3]; at 50.0 µM 99.4% | [4]; [7] 99% | [4]; [8] 99% | [4]; at 50.0 µM 99.3% | [5]; [7] 99% | [5]; [8] 99% | [5]; at 50.0 µM 96% | [6]; [7] 99% | [6]; [8] 99% | [6]; at 50.0 µM 99.5%

CC(/C=C/C(O)=C1/C(=O)CNC1=O)=C\[C@@H](C)[C@H]1O[C@@]2(C)O[C@H](C(=O)[C@@H]3O[C@@]32C)[C@@H]1C
active: [1]; [7] 98% | [1]; [8] 99% | [1]; at 50.0 µM 91.8% | [2]; [7] 99% | [2]; [8] 99% | [2]; at 50.0 µM 94.5% | [3]; [7] 98% | [3]; [8] 98% | [3]; at 50.0 µM 94.2% | [4]; [7] 97% | [4]; [8] 95% | [4]; at 50.0 µM 90.8% | [5]; [7] 98% | [5]; [8] 99% | [5]; at 50.0 µM 93.4% | [6]; [7] 98% | [6]; [8] 98% | [6]; at 50.0 µM 90.3%

O=S(=O)(O)CNc1cc(Cl)cc(Cl)c1
inactive: [1]; [7] 34% | [1]; at 50.0 µM 13.9% | [2]; [7] 9% | [2]; [8] 28% | [2]; at 50.0 µM -5% | [3]; [7] 1% | [3]; [8] 17% | [3]; at 50.0 µM 2.3% | [4]; [7] 4% | [4]; [8] 16% | [4]; at 50.0 µM -53.4% | [5]; [7] 6% | [5]; at 50.0 µM 2.1% | [6]; [7] 8% | [6]; [8] 33% | [6]; at 50.0 µM 41.8%
active: [1]; [8] 78% | [5]; [8] 85%

Fc1cccc(NC(=S)SCc2ccc(Cl)cc2)c1
active: [1]; [8] 98% | [1]; at 50.0 µM 99.4% | [2]; [8] 98% | [2]; at 50.0 µM 99.7% | [3]; [8] 99% | [3]; at 50.0 µM 99.7% | [4]; [8] 99% | [4]; at 50.0 µM 99.5% | [5]; [8] 98% | [5]; at 50.0 µM 99.5% | [6]; [8] 99% | [6]; at 50.0 µM 99.6%
inactive: [1]; [7] 20% | [2]; [7] 15% | [3]; [7] 12% | [4]; [7] -6% | [5]; [7] 10% | [6]; [7] 23%

CC[n+]1cnc(N)c2c(-c3ccc(Cl)cc3)cn(-c3ccc(C)cc3)c21
active: [1]; [8] 98% | [1]; at 50.0 µM 93.1% | [2]; [8] 99% | [2]; at 50.0 µM 95.5% | [3]; [8] 99% | [3]; at 50.0 µM 97.9% | [4]; [8] 98% | [5]; [8] 98% | [5]; at 50.0 µM 80.3% | [6]; [8] 98% | [6]; at 50.0 µM 97.8%
inactive: [1]; [7] -2% | [2]; [7] -4% | [3]; [7] -6% | [4]; [7] -6% | [4]; at 50.0 µM 46.9% | [5]; [7] -1% | [6]; [7] -3%
